Records with an inconclusive call do not appear. Calls of active or inactive are those of the source. Rule for the calls: active = hit-call score of the fitted dose curve at least 0.9, where 1 is the maximum; inconclusive = response in the unintended direction; inactive = score below 0.9.

In test [1] the target is human Phosphodiesterase 10 (PDE10), PDE10A (gene 10846) (UniProt Q9Y233). Briefly: NVS_ENZ_hPDE10: NovaScreen (NVS) Enzymatic Assay for human Phosphodiesterase 10 (PDE10) (AID 2283195). Put shortly:
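Fluorescence/mobility-shift readout of PDE10A enzyme activity, taken 1 h post-dosing. Primary screen in duplicate at 25 uM; actives (e.g. ≥30% inhibition) retested as singleton concentration-response, top concentration 50 uM.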

Test [2] has as its target human Matrix Metalloproteinase-9 (MMP9), MMP9 (gene 4318) (UniProt P14780). Briefly: NVS_ENZ_hMMP9: NovaScreen (NVS) Enzymatic Assay for human Matrix Metalloproteinase-9 (MMP9) (AID 2283190).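 Note: cell-free recombinant MMP9 protease activity read by fluorescent substrate signal; active means inhibition seen as loss of fluorescence signal versus DMSO.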 The method in brief: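 Inhibition was scored as loss of fluorescence signal against DMSO controls. The recombinant protease was exposed to chemicals for 1 hour before reading; initial testing used 25 uM in duplicate.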

The target in test [3] is sheep Cyclooxygenase-1 (Cox1), PTGS1 (gene 443551) (UniProt P05979). Briefly: NVS_ENZ_oCOX1: NovaScreen (NVS) Enzymatic Assay for sheep Cyclooxygenase-1 (Cox1) (AID 2283239).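 Note: actives reduce cyclooxygenase activity so potencies are for inhibitors.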 The method in brief: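 Cell-free colorimetric assay of enzyme activity in a native extract of ovine seminal vesicles. Absorbance was read 0.66 hour after compound addition. Loss of signal relative to the DMSO negative control was scored, with actives from the 25 uM duplicate primary screen retested in concentration series.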
Sequence of sheep Cyclooxygenase-1 (Cox1), PTGS1 (gene 443551) (P05979 whole entry, looked up): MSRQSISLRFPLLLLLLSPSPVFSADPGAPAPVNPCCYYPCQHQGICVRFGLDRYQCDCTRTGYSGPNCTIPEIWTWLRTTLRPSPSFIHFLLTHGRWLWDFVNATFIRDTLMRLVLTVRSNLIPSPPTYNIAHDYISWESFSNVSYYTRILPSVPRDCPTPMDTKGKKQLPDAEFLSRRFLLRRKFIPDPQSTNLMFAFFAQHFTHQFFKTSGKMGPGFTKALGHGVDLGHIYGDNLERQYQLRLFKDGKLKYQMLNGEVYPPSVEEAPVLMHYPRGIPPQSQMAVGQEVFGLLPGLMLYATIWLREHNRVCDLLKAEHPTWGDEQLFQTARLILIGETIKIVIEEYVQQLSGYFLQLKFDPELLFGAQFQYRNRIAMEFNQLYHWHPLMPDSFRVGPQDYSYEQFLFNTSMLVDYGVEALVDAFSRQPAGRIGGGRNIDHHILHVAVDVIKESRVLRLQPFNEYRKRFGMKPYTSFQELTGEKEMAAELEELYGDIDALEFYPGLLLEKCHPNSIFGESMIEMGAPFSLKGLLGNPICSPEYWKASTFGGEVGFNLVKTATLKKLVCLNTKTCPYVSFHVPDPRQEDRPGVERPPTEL

Test [4] concerns the target human Phosphoinositide 3-kinase alpha (PI3Ka), PIK3CA (gene 5290) (UniProt P42336). Briefly: NVS_ENZ_hPI3Ka: NovaScreen (NVS) Enzymatic Assay for human Phosphoinositide 3-kinase alpha (PI3Ka) (AID 2283196). Put shortly:
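Chemicals were first screened at 25 uM in duplicate, then hits were run as concentration series up to 50 uM. Enzyme activity was measured by fluorescence after mobility-shift separation, with loss of signal relative to DMSO taken as activity.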

The target in test [5] is D(1A) dopamine receptor (Homo sapiens) (UniProt P21728). Briefly: NVS_GPCR_hDRD1: NovaScreen (NVS) G Protein-Coupled Receptor Assay for human Dopamine Receptor D1 (DRD1) (AID 2283269). Put shortly: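 HEK293-derived receptor preparation; radioligand competitive displacement; 1 h; filtration + scintillation counting. DMSO = negative control/baseline. Primary: 25 uM, duplicate; secondary: concentration–response for actives.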

Test [6] concerns the target human Neurokinin, NK2 Receptor, TACR2 (gene 6865) (UniProt P21452). Briefly: NVS_GPCR_hNK2: NovaScreen (NVS) G Protein-Coupled Receptor Assay for human Neurokinin, NK2 Receptor (AID 2283278).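 Note: actives reduce bound radioligand signal relative to DMSO baseline.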 Put shortly: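 Filter-based scintillation counting measured radioligand bound to receptor extracted from CHO cells, 4 hours after compound addition. Chemicals screened first at 25 uM in duplicate, with actives retested in concentration series relative to DMSO.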

Test [7] concerns the target human MAP Kinase-Activated Protein Kinase 2 (MAPKAPK2), MAPKAPK2 (gene 9261) (UniProt P49137). Briefly: NVS_ENZ_hMAPKAPK2: NovaScreen (NVS) Enzymatic Assay for human MAP Kinase-Activated Protein Kinase 2 (MAPKAPK2) (AID 2283178). The method in brief:
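Cell-free recombinant human MAPKAPK2 activity measured by fluorescence with electrophoretic mobility shift separation of substrate and product, 1 hr after dosing. Loss of signal versus DMSO; primary screen at 25 uM, concentration-response up to 50 uM.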

Test [8] has as its target human Matrix Metalloproteinase-2 (MMP2), MMP2 (gene 4313) (UniProt P08253). Briefly: NVS_ENZ_hMMP2: NovaScreen (NVS) Enzymatic Assay for human Matrix Metalloproteinase-2 (MMP2) (AID 2283184). Put shortly: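 Cell-free recombinant MMP2 activity with a fluorescent substrate, read 1 h after dosing. Primary screen in duplicate at 25 uM; actives then run in concentration series; loss of signal fitted versus DMSO.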

For test [9], the target named is sheep Cyclooxygenase-2 (Cox2), PTGS2 (gene 443460) (UniProt P79208). Briefly: NVS_ENZ_oCOX2: NovaScreen (NVS) Enzymatic Assay for sheep Cyclooxygenase-2 (Cox2) (AID 2283231). The method in brief:
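Ovine placental enzyme, cell-free; chemical added, 0.66 h, absorbance (colorimetric). Screen 25 uM in duplicate; ≥threshold hits titrated, top 50 uM. Inhibition = signal loss vs DMSO.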

Sequence of human Phosphodiesterase 10 (PDE10), PDE10A (gene 10846) (Q9Y233 whole entry, looked up): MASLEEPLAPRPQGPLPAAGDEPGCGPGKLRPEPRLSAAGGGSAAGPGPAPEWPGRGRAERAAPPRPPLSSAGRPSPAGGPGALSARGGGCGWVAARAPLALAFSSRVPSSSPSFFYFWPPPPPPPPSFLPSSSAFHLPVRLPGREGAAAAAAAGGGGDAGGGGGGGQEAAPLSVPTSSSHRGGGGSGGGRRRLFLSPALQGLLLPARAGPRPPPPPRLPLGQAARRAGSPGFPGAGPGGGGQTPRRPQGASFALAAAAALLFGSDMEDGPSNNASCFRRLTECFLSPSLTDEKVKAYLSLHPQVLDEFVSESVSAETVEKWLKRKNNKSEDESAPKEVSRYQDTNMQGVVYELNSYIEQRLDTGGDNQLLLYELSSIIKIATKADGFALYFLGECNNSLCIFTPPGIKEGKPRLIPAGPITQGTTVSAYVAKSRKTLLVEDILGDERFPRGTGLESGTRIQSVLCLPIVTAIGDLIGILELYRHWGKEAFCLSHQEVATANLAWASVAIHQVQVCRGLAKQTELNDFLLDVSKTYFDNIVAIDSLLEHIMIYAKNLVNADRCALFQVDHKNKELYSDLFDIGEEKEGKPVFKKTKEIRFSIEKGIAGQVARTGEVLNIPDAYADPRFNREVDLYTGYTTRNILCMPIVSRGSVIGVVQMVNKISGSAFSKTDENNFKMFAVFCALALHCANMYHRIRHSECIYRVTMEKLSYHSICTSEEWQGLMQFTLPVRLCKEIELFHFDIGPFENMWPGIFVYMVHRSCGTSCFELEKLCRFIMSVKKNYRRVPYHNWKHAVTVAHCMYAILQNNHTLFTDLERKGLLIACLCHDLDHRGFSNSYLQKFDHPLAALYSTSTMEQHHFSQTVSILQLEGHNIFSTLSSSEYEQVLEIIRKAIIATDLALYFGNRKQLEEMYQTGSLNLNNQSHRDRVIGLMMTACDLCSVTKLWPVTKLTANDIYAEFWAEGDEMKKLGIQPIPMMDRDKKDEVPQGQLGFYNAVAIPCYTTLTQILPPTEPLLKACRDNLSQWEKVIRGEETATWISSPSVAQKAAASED
Sequence of human Phosphoinositide 3-kinase alpha (PI3Ka), PIK3CA (gene 5290) (P42336 whole entry, looked up): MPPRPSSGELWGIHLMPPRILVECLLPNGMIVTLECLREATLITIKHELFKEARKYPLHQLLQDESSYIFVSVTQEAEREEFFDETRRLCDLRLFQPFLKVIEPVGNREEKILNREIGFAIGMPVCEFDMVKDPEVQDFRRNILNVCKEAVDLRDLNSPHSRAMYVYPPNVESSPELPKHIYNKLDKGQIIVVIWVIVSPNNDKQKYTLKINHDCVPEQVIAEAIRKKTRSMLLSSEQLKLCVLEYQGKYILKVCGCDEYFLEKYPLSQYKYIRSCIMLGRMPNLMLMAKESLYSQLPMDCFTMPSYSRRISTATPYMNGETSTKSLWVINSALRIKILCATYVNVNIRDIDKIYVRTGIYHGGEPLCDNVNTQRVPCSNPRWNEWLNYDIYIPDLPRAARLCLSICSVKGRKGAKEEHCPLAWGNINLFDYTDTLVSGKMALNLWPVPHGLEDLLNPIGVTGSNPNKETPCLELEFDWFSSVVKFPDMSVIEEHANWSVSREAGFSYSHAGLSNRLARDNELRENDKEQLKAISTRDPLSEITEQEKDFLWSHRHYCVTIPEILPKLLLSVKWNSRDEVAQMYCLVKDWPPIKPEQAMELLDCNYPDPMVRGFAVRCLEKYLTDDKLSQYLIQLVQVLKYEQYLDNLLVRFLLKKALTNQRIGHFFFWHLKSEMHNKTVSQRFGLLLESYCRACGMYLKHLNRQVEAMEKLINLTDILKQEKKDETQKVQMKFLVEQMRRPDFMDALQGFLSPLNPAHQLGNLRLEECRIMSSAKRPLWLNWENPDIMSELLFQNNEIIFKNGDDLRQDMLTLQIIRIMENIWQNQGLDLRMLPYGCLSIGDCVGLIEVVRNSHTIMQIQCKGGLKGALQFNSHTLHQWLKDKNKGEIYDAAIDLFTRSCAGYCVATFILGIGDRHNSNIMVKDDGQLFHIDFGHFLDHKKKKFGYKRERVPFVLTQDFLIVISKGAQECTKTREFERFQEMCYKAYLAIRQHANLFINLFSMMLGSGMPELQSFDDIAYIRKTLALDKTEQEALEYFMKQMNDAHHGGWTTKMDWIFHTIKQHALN
Sequence of human Matrix Metalloproteinase-9 (MMP9), MMP9 (gene 4318) (P14780 whole entry, looked up): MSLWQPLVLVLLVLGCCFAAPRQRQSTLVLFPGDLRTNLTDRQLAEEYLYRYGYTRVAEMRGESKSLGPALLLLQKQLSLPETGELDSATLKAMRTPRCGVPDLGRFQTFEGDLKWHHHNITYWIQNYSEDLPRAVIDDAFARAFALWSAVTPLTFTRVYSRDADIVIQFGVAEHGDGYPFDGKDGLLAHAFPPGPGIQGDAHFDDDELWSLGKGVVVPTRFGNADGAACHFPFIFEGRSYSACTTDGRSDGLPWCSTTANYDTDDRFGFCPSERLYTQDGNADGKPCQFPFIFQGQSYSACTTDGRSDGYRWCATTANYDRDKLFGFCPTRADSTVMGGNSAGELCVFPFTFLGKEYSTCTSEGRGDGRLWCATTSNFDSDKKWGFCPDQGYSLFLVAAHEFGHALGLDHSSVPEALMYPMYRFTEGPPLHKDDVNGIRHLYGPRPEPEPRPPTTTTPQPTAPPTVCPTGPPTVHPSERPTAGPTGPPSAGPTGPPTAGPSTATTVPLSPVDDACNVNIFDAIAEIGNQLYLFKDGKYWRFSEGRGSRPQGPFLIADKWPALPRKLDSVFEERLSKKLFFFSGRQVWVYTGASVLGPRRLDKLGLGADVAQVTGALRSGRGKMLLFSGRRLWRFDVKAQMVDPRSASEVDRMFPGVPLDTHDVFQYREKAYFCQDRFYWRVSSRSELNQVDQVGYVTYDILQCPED
Sequence of human MAP Kinase-Activated Protein Kinase 2 (MAPKAPK2), MAPKAPK2 (gene 9261) (P49137 whole entry, looked up): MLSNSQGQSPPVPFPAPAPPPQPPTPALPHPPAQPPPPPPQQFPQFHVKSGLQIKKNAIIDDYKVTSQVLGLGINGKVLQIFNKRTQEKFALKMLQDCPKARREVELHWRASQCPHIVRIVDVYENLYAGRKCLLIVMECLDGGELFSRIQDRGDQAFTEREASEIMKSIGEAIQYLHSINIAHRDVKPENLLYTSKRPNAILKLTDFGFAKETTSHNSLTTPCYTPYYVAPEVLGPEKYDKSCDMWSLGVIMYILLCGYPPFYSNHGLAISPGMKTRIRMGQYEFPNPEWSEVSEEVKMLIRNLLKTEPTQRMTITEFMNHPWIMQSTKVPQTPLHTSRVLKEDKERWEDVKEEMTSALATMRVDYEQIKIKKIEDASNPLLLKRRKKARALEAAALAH
Sequence of human Matrix Metalloproteinase-2 (MMP2), MMP2 (gene 4313) (P08253 whole entry, looked up): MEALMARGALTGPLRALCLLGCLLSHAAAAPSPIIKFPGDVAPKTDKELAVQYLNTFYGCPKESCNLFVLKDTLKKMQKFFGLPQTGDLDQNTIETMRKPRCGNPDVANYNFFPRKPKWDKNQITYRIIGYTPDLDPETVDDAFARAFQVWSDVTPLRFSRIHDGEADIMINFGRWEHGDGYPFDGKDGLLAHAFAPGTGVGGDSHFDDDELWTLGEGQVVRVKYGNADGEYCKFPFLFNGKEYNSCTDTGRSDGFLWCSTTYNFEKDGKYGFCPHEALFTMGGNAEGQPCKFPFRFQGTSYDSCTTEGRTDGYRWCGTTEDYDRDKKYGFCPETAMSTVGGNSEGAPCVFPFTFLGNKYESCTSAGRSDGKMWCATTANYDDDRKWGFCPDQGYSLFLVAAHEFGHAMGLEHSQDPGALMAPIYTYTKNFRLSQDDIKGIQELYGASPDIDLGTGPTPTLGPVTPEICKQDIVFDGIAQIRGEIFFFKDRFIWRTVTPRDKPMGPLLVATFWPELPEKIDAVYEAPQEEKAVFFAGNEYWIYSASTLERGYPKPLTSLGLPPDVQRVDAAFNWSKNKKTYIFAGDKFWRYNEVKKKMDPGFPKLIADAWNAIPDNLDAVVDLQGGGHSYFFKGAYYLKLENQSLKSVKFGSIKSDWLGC
Sequence of human Neurokinin, NK2 Receptor, TACR2 (gene 6865) (P21452 whole entry, looked up): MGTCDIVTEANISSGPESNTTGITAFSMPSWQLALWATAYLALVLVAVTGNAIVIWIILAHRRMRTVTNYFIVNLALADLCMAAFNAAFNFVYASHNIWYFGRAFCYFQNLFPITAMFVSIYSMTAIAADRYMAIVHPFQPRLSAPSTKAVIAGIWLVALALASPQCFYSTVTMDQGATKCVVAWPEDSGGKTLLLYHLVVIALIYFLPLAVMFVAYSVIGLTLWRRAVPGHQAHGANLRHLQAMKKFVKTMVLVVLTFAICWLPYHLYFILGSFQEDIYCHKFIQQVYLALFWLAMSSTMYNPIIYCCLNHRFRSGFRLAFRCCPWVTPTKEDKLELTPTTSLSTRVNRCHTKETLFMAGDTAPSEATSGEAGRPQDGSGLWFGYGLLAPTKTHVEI

On to `O=C1CCCCCCCCCCCN1`, for which the result in test [1] was inactive. By AC50 is commonly meant the midpoint of the concentration-response curve, whichever way the signal moves. In the case of `CCc1occc(=O)c1O`, the AC50 was 6.98 µM (active) in test [2] and 0.243 µM (active) in [3]. As for `O=C(Oc1ccccc1)c1ccccc1C(=O)Oc1ccccc1`, in test [2], the AC50 is 9.17 µM (active).

Regarding `CC(C)CCCCCOC(=O)CS`, the AC50 in test [2] was 5.63 µM (active). `CCN(CC)c1cccc(C)c1`: the outcome in test [1] was inactive.

Take `CCCCOC(=O)CCC(C)=O`: the AC50 in test [2] was 6.97 µM (active). As for `O=C1CCCCCCCCCCC1`, the molecule was classed as inactive in test [1] and in [4]. On to `CCCCC(C=O)CC` (stereo not given), for which the AC50 in [2] is 5.82 µM (active).

Take `CCCCCCCO`: in test [2], the AC50 was 0.197 µM (active). `C=CCCCCCCCCC=O`: in [2], the AC50 was 5.07 µM (active). Further, the molecule was classed as inactive in [3]. On to `COc1ccc(C(=O)/C(Br)=C\C(=O)O)cc1`, for which the AC50 in test [2] was 4.96 µM (active); in test [3] it was 25 µM (active). With `CC(=O)OC1CCCCC1`, the call in test [1] was inactive.

Regarding `CC(C)(CO)COC(=O)C(C)(C)CO`, the AC50 in test [2] is 9.37 µM (active).

Consider `CCCCOCCOCCOC(C)=O`, for which, in test [2], the AC50 was 1.23 µM (active). Moreover, the outcome in test [1] and in test [4] was inactive. Take `OCCCc1ccccc1`: the molecule was classed as inactive in test [2]. As to `CCCCCC1=CCCC1=O`, the call in [1] was inactive. In addition, the AC50 in test [3] was 25 µM (active). As to `CC=C(C)C=CC=C(C)C`, the results for the half-maximal activity concentration (AC50) in test [2] and in test [4] were 4.96 µM (active) and 0.976 µM (active), respectively. Further, the call in test [1] was inactive. In the case of `[Cl][Sc]([Cl])[Cl]`, in test [1], the AC50 was 1.67 µM (active). Also, the result in [5] and in [6] was inactive. Consider `CC1(C)C(=O)N(CO)C(=O)N1CO`, for which the AC50 in [1] was 46.5 µM (active).

Turning to `CCOC(=O)C1=NOC(c2ccccc2)(c2ccccc2)C1`, in test [2], the AC50 is 2.32 µM (active). Take `Nc1ccc(C(=O)O)cc1`: in test [7], the call was inactive. For `C=C(C)C1CC=C(C)C(OC(C)=O)C1` (stereo not given), the molecule was called inactive in test [1]. Also, the AC50 in test [4] is 25 µM (active). Regarding `CC(=O)OC(C)c1ccccc1` (stereo not given), the call in test [1], in test [4] and in test [3] was inactive.

`CCC1(C)C(=O)N(Cl)C(=O)N1Cl` (stereo not given): the AC50 in test [1] is 20.7 µM (active).

In the case of `CC(C)c1cccc(C(C)C)c1N`, the AC50 in test [2] is 6.9 µM (active).

On to `C=C(C)OC(C)=O`, for which the AC50 in test [2] is 9.44 µM (active). For `CCC(C)(O)CCCC(C)C` (stereo not given), the AC50 in test [2] was 0.972 µM (active). Still for that read-out and setting: the same measure for `Cc1ccc(S(=O)(=O)N=C=O)cc1`: 7.22 µM (active).

Regarding `CO[Si](CCCS)(OC)OC`, the results for the AC50 in [2] and in test [4] were 12.4 µM (active) and 39 µM (active), respectively. For `CCN1CN(CC)CN(CC)C1`, the molecule was called inactive in test [8] and in [9]. Turning to `CCCCCCCC(=O)OCC(COC(=O)CCCCCCC)OC(=O)CCCCCCC`, the AC50 in test [2] was 4.96 µM (active). On the same count and under the same terms, as for `CC(C)C(=O)OCCOc1ccccc1`, the figure is 7.19 µM (active). Same read-out and setting: the same measure for `CCCCCCOC(=O)CCCCC(=O)OCCCCCC`: 7.16 µM (active).

On to `CCCCOCC(C)O` (stereo not given), for which, in test [1], the molecule was called inactive.
